Where “and” joins values, the source holds several entries; their conditions need not be identical. Equal entries are not always repeated. Records with an inconclusive call do not appear. Calls of active or inactive are those of the source. Unless noted, calls come from the whole dose curve.

Assay [1] can be described thus: qHTS for Inhibitors of the Functional Ribonucleoprotein Complex (vRNP) of Lassa (LASV) Arenavirus: LASV Primary Screen - GLuc reporter signal (AID 1347082; calls by dose curve; tested in HEK293 reporter line; note: % is set by controls: 0 for no effect and ±100 for the full control effect; nearly all actives have a fitted effect of over 60% in size). In general terms: In qHTS, concentration-response curves come from the screen itself.
The nature of assay [2]: qHTS for Inhibitors of the Functional Ribonucleoprotein Complex (vRNP) of Lassa (LASV) Arenavirus: Viability assay - alamar blue signal for LASV Primary Screen (AID 1347083; calls by dose curve; tested in HEK293 reporter line; note: % is set by controls: 0 for no effect and ±100 for the full control effect; nearly all actives have a fitted effect of over 80% in size).
Assay [3] is described as follows: qHTS for Inhibitors of the Functional Ribonucleoprotein Complex (vRNP) of Lymphocytic Choriomeningitis Arenaviruses (LCMV): Viability assay - alamar blue signal for LCMV Primary Screen (AID 1347085; calls by dose curve; tested in HEK293 reporter line; note: % is set by controls: 0 for no effect and ±100 for the full control effect; nearly all actives have a fitted effect of over 80% in size).
Assay [4] addresses Nucleoprotein (Lymphocytic choriomeningitis virus (strain Armstrong)) (UniProt P09992). The experiment in a line: qHTS for Inhibitors of the Functional Ribonucleoprotein Complex (vRNP) of Lymphocytic Choriomeningitis Arenaviruses (LCMV): LCMV Primary Screen - GLuc reporter signal (AID 1347086). Note: % is set by controls: 0 for no effect and ±100 for the full control effect; nearly all actives have a fitted effect of over 70% in size.
Assay [5] has as its system Zika virus NS2B-NS3 protease. The assay is described as follows: Primary screen GU AMC qHTS for Zika virus inhibitors (AID 1347154; active = well fitted curve in the direction sought with a large enough effect; an effect the other way counts as inactive or inconclusive;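 note: 0% = no-inhibitor control and -100% = no-enzyme control; nearly all actives have a fitted effect of over 70% in size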). The method in brief:
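Fluorogenic AMC-substrate cleavage by noncovalent NS2B-NS3 protease complex (25 nM, pH 8.0 Tris buffer with Tween 20) followed for 15 minutes at room temperature (~20% conversion). Percent inhibition from ex340/em450 signal change, fitted by 4-parameter Hill equation.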

Assay [6] is described as follows: qHTS Assay for Lipid Storage Modulators (AID 1519). For activity change, negative = inhibition: % is set by controls: 0 for no effect and ±100 for the full control effect. Conditions: Drosophila S3 cells, BODIPY lipid droplet/cell ratio, laser cytometry, cells loaded with oleic acid. The method in brief:
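Cells seeded at 5,000 per well were treated with compounds over a concentration series and loaded with oleic acid (400 uM, as added). Lipid droplet fluorescence (488 nm excitation, 500-530 nm channel) was read by laser-scanning cytometry and normalized to 20 uM Triacsin C.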

Assay [7] can be described thus: qHTS for inhibitors of Rabies Virus screened against the NCATS CANVASS Library (AID 1347402). Note: 0% is about no effect.
Assay [8] can be described thus: Primary qHTS for small molecule stabilizers of the endoplasmic reticulum resident proteome: Secreted ER Calcium Modulated Protein (SERCaMP) assay (AID 1508630; active = well fitted curve in the direction sought with a large enough effect; an effect the other way counts as inactive or inconclusive; note: % is set by controls: 0 for no effect and ±100 for the full control effect). The method in brief: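 The SH-SY5Y reporter protocol was run at 3 concentrations up to 38.3 uM (primary) or 11 concentrations (follow-up): 16 h compound, 100 nM thapsigargin for 4 h, then extracellular luciferase luminescence.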

A short description of assay [9]: Cytotoxicity counterscreen for inhibitors of SARS-CoV-2 cell entry (AID 1645845). Note: % is set by controls: 0 for no effect and ±100 for the full control effect; nearly all actives have a fitted effect of over 50% in size. Put shortly: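 ATP-content luminescence (ATPLite 1step, 15 min RT) read after 48 h compound exposure of Expi293F cells stably expressing human ACE2; normalized to cells-only wells and media-only wells.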
Assay [10] can be described thus: Primary qHTS to identify inhibitors of SARS-CoV-2 cell entry (AID 1645846). Note: nearly all actives have a fitted effect of over 45% in size. Conditions: activity change, negative = inhibition: at 57.1 µM (top of the series) unless noted. Put shortly: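 Entry measured by luciferase signal 48 h after adding SARS-CoV-2-S pseudotyped MLV particles to HEK293-ACE2 cells preincubated 1 h with compounds. Normalisation: bald particles and spike particles.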

Assay [11] can be described thus: Primary qHTS for inhibitors of SARS-S pseudo-typed particle cell entry (AID 1479145). Note: % is set by controls: 0 for no effect and ±100 for the full control effect; nearly all actives have a fitted effect of over 45% in size.
A short description of assay [12]: Primary qHTS for Huh7 cytotoxicity: counterscreen for inhibitors of MERS-S pseudotyped particle cell entry (AID 1479147). The settings on record: outcome: dose series up to 57.1 µM unless noted.
A short description of assay [13]: Primary qHTS for inhibitors of MERS-S pseudo-typed particle cell entry (AID 1479149). Note: nearly all actives have a fitted effect of over 60% in size. Note: potency is the fitted concentration of half-maximal effect.
Assay [14] can be described thus: Primary qHTS for Vero E6 cytotoxicity: counterscreen for inhibitors of SARS-S pseudo-typed particle cell entry (AID 1479150). The settings on record: outcome: dose series up to 57.1 µM unless noted.
For assay [15], the target named is Alpha-galactosidase (Coffea arabica) (UniProt Q42656). The assay is described as follows: Counterscreen for Glucocerebrosidase Inhibitors: qHTS Assay for Coffee Bean alpha-Galactosidase at pH 4.5 (AID 957; active = well fitted curve in the direction sought with a large enough effect; an effect the other way counts as inactive or inconclusive;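 note: plate controls were enzyme alone for no effect and no enzyme for full effect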). The method in brief: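 Fluorogenic qHTS at pH 4.5 (citrate buffer with Tween-20): 2 nM enzyme, 80 uM 4-MU-alpha-galactoside substrate, compound titrated 0.7 nM to 77 uM, 20 min room temperature. Glycine/NaOH stop; 4-MU read Ex 365/Em 440; Hill-equation AC50 against no-enzyme and enzyme controls.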

The target is the same in assay [16]. The experiment in a line: Counterscreen for Glucocerebrosidase Inhibitors: qHTS Assay for Coffee Bean alpha-Galactosidase at pH 5.9 (AID 998; active = well fitted curve in the direction sought with a large enough effect; an effect the other way counts as inactive or inconclusive;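 note: plate controls were uninhibited enzyme for no effect and no-enzyme basal signal for full effect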). The method in brief:
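Fluorogenic 4-MU substrate hydrolysis, 80 uM substrate and 2 nM coffee bean alpha-galactosidase, pH 5.9 citrate buffer, 20 min at room temperature, then NaOH/glycine stop. Titration 0.7 nM–77 uM, normalized to no-enzyme and enzyme controls, AC50 via Hill equation.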
For orientation: The purpose of a counterscreen is to sort out artefacts and off-target activity.

Assay [17] in a line: Validation screen for inhibitors of Lassa infection (AID 463096). Note: % is set by controls: 0 for no effect and ±100 for the full control effect.
Assay [18] can be described thus: Inducers of the Endoplasmic Reticulum Stress Response (ERSR) in human glioma: Validation (AID 504836; active = well fitted curve in the direction sought with a large enough effect; an effect the other way counts as inactive or inconclusive; note: 0% is about no effect). The method in brief: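 ERSR induction read as luciferase luminescence (Bright-Glo, 10 min at room temperature) in stably transfected human U87-MG glioma cells exposed to compounds for 16 h, using GRP78 as sensor.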
Assay [19] can be described thus: Confirmatory qHTS to identify inhibitors of SARS-CoV-2 cell entry (AID 1645844). Note: potency is the fitted concentration of half-maximal effect; nearly all actives have a fitted effect of over 45% in size. The method in brief:
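Luminescence entry read-out after 48 h: spike-pseudotyped MLV particles (Wuhan-Hu-1, 19-aa C-terminal truncation) added to compound-pretreated (1 h) HEK293-ACE2 cells; Data were normalised to bald PP and spike PP wells.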

[20] abbreviates: measured here: cell count channel max response.
The mark [21] stands for this setting: measured here: lipid channel max response.

Chain of Nucleoprotein (Lymphocytic choriomeningitis virus (strain Armstrong)) (P09992 whole entry, looked up): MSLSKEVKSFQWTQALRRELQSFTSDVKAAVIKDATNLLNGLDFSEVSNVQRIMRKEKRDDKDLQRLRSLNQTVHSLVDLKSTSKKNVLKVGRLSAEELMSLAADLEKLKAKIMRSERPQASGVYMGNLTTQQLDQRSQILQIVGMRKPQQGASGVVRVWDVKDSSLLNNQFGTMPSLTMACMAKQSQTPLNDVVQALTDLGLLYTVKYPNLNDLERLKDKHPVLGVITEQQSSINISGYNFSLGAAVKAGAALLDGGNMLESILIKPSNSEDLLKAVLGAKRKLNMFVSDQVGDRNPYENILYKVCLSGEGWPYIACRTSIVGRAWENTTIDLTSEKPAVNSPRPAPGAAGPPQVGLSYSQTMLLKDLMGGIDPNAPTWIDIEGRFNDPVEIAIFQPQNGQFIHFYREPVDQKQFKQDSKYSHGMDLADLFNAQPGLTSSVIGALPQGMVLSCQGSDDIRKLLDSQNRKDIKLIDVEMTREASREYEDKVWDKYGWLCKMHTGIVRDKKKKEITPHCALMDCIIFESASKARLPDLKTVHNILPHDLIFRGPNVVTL
Chain of Alpha-galactosidase (Coffea arabica) (Q42656 whole entry, looked up): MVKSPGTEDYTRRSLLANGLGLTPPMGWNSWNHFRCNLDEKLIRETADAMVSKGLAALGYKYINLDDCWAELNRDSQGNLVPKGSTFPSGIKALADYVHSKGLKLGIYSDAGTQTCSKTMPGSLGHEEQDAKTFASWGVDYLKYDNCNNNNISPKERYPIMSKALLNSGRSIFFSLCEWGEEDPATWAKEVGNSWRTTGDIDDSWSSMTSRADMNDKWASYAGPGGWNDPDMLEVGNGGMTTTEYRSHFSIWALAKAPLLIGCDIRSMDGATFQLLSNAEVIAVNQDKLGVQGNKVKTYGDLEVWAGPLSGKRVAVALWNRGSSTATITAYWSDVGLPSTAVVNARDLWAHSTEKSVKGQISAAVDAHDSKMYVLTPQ

With `Cc1cc(CS(=O)(=O)c2ccccc2)cc(OCc2ccc(CN3CCC[C@H]3CO)cc2)c1`, the Potency entry in assay [1], in [2], in assay [3] and in assay [4] was “inactive” throughout.
As to `Cn1cccc1-c1cccnc1`, the Potency entry in [1], in assay [2], in [3], in assay [4] and in assay [5] was “inactive” in each case.
As for `c1cncc([C@@H]2CCCCN2)c1`, the activity change, negative = inhibition in assay [6] (at 25.7 µM (top of the series)) was -0.77% (inactive); in assay [6] (at 57.5 µM (top of the series)), -0.69% (inactive). The max response is -8.06% and -15.1% in [6] (setting [20]); -8.76% and -13.6% in assay [6] (setting [21]). Besides, the Potency entry in assay [1], in [2], in assay [3], in assay [4] and in assay [5] was “inactive” throughout.
Take `CN(C)Cc1c[nH]c2ccccc12`: in assay [6] (at 25.7 µM (top of the series)), the activity change, negative = inhibition is -1.33% (inactive). Besides, the max response in assay [6] (setting [20]) and in assay [6] (setting [21]) was -14% in each case. Besides, the Potency result in assay [1], in assay [2], in assay [3], in assay [4] and in assay [5] was “inactive” in each case. Besides, the outcome in assay [7] was inactive.
On to `C[C@H]1CC[C@@H]2N(C1)C[C@H]1[C@@H]3C[C@H]4[C@@H](CC(=O)[C@H]5C[C@@H](O)CC[C@@]54C)[C@@H]3CC[C@H]1[C@]2(C)O`, for which the Potency entry in assay [1], in assay [2], in [3], in [4], in [5] and in assay [8] was “inactive” each time.
For the compound `O=c1cc(-c2ccccc2)oc2cc(O)c(O)c(O)c12`, the Potency entry in assay [1], in assay [2], in assay [3], in assay [4], in assay [9] and in assay [10] was “inactive” in each case. Besides, in [7], the result was inactive.
`c1cncc(C2CCCN2)c1` (stereo not drawn): the Potency result in assay [1], in [2], in assay [3], in [4], in assay [5] and in assay [8] was “inactive” throughout.
As for `C[C@@H]1OC(=O)[C@H]2C[C@H]3CCCC[C@@H]3[C@@H](/C=C/[C@H]3CCC[C@H](C)N3C)[C@@H]12`, the Potency entry in assay [1], in assay [2], in assay [3], in [4] and in assay [5] was “inactive” in each case.
Consider `NCCc1ccccc1`, for which the Potency result in [1], in assay [2], in assay [3], in assay [4], in [5] and in [8] was “inactive” each time. Also, the outcome in [7] was inactive.
Regarding `O=C(O)C(O)Cc1ccc(O)c(O)c1` (stereo not drawn), the Potency result in assay [1], in assay [2], in assay [3], in assay [4] and in assay [9] was “inactive” throughout. Further, the compound was classed as inactive in assay [7]. Besides, the activity change, negative = inhibition in assay [10] is -13% [at 114 µM].
Turning to `CNCC/C=C/c1cccnc1`, the Potency result in [1], in assay [2], in assay [3], in assay [4], in assay [5] and in [8] was “inactive” throughout.
For the compound `O=c1cc(-c2ccc(O)c(O)c2)oc2cc(O[C@@H]3O[C@H](CO)[C@@H](O)[C@H](O)[C@H]3O)cc(O)c12`, the Potency entry in assay [1], in assay [2], in [3] and in assay [4] was “inactive” throughout. Besides, the call in assay [7] was inactive.
With `CCN1C[C@]2(COC(=O)c3ccccc3N3C(=O)CC(C)C3=O)CC[C@H](OC)[C@@]34C5C[C@@H]6[C@@H](OC)C[C@@](O)(C5[C@H]6OC)[C@](O)([C@@H](OC)C23)[C@@H]14` (stereo partly drawn), the Potency entry in assay [1], in assay [2], in assay [3], in assay [4] and in [5] was “inactive” in each case.
As to `CN(CCCC(=O)c1cccnc1)N=O`, the Potency result in assay [1], in assay [2], in assay [3], in [4], in [5] and in assay [8] was “inactive” throughout.
Take `CC1=C(O)C(=O)[C@@H]2O[C@@H]2C1=O`: the Potency result in [1], in assay [2], in assay [3], in assay [4], in assay [5] and in [8] was “inactive” in each case.
For `CC1=C(/C=C/C(C)=C/C=C/C(C)=C/C=C/C=C(C)/C=C/C=C(C)/C=C/C2=C(C)C[C@@H](O)CC2(C)C)C(C)(C)C[C@H](O)C1`, the Potency result in assay [1], in [2], in assay [3], in assay [4], in assay [11] and in assay [13] was “inactive” each time. For the same compound, the Potency entry in assay [9] was “inactive”. Further, the outcome in assay [12] and in [14] was inactive.
With `CC(C)CC[C@@H](O)[C@](C)(O)C1CC[C@@]2(O)C3=CC(=O)[C@@H]4C[C@@H](O)[C@@H](O)C[C@]4(C)C3CC[C@]12C` (stereo partly drawn), the Potency result in assay [1], in [2], in assay [3] and in assay [4] was “inactive” throughout.
For the compound `O=C(O)Cc1c[nH]c2ccccc12`, the Potency entry in [1], in [2], in assay [3] and in [4] was “inactive” throughout. In addition, in assay [7], the compound was called inactive.
With `CC(=O)NCCc1c[nH]c2ccc(O)cc12`, the compound was classed as inactive in assay [15], in assay [16], in assay [18] and in [7]. In addition, the Potency entry in assay [17], in [1], in assay [2], in assay [3] and in assay [4] was “inactive” throughout.
In the case of `CC(c1c(O)c2ccccc2[nH]c1=O)C1(C)CCC(O)C(C)(C)O1` (stereo not drawn), the Potency result in [1], in assay [2], in assay [3] and in assay [4] was “inactive” in each case.
Turning to `CC(C)(O[C@@H]1O[C@H](CO)[C@@H](O)[C@H](O)[C@H]1O)[C@H]1Cc2cc3ccc(=O)oc3cc2O1`, the Potency entry in [1], in assay [2], in [3] and in assay [4] was “inactive” throughout.
Regarding `COc1ccc(CCN)cc1`, the Potency entry in [1], in assay [2], in assay [3], in [4] and in assay [5] was “inactive” each time.
With `CN1CCCCC1c1cccnc1` (stereo not drawn), the Potency result in assay [1], in assay [2], in [3], in [4], in assay [5] and in assay [8] was “inactive” each time.
On to `COc1cc2c(cc1Cc1cccc(Cl)c1F)c(=O)c(C(=O)O)cn2[C@H](CO)C(C)C`, for which the Potency entry in assay [1], in [2], in assay [3], in [4], in [11] and in assay [9] was “inactive” throughout. Further, the compound was classed as inactive in assay [12] and in assay [14]. Besides, the Potency in [13] is 12.6 µM (active); in assay [19] it was 0.0607 µM (active). Also, in assay [10], the activity change, negative = inhibition is -96.1% and -86.8%.
In the case of `CON(C)C(=O)N1N=C(c2cc(F)ccc2F)S[C@]1(CCCN)c1ccccc1`, the Potency result in [1], in [2], in [3] and in assay [4] was “inactive” each time.
For the compound `O=C1O/C(=C\c2ccc(O)cc2)C(O)=C1c1ccc(O)cc1`, the Potency entry in assay [1], in assay [2], in assay [3] and in assay [4] was “inactive” throughout.
For the compound `COc1ccc2[nH]c3c(c2c1)CCNC3C` (stereo not drawn), the Potency result in assay [1], in assay [2], in [3], in assay [4] and in [5] was “inactive” in each case.
Turning to `CC(=O)OCC1=C(C(=O)[O-])N2C(=O)[C@@H](NC(=O)CCC[C@@H](N)C(=O)[O-])[C@H]2SC1.[Zn+2]`, the Potency result in assay [17], in assay [1], in assay [2], in assay [3] and in [4] was “inactive” throughout.

The record behind these values is PubChem BioAssay (NCATS).
